We go through 20 compounds from PubChem BioAssay.

A number with no mark means an inactive call. For some of these results: Entries with a potency or affinity are not part of this list. The source made the active and inactive calls. Unless noted, the rule behind the calls is not given here.

As usually defined, the inhibition is the change of the read-out against control, counted positive when it falls.

Assay [1] in a line: antimalarial activity against Dd2 strain (AID 2302;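 active = growth inhibition above 50% at the single 2 µM test dose, taken to imply half-maximal potency below 2 µM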;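 note: 0% = DMSO untreated growth and 100% = chloroquine plus artemisinin killed control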). Conditions: P. falciparum Dd2 in RBCs, LDH growth readout, 72 h; at 2 µM; hits give high values.
The nature of assay [2]: HepG2 cytotoxicity, primary screen, cytotoxicity control for P. falciparum antimalarial project, cell-based, ATP luminescence (AID 2303;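 active = inhibition above 50%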;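 note: 0% = DMSO wells and 100% = digitonin-killed cells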). Conditions: HepG2 viability, 24-48 h, at 10 µM, hits give high values.
Assay [3] deals with L-lactate dehydrogenase (Plasmodium falciparum (isolate CDC / Honduras)) (UniProt Q27743). Put plainly: PfLDH activity inhibition – cell lysate, 3D7 strain, counter-screen for P. falciparum growth inhibition project (AID 2304).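 Note: 0% = vehicle and 100% = reference inhibitor.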 Conditions: P. falciparum 3D7 crude extract, LDH APAD/NBT absorbance; at 2 µM; hits give high values.
The nature of assay [4]: inhibition of 3D7 malaria parasite growth – strain 3D7 (AID 2306).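 Note: 0% = DMSO wells and 100% = chloroquine plus artemisinin control wells.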 Conditions: P. falciparum 3D7 erythrocytic growth, LDH absorbance, 72 h; at 2 µM; hits give high values.
For assay [5], the target named is Calcium-dependent protein kinase 1 (Plasmodium falciparum (isolate 3D7)) (UniProt P62344). Put plainly: PfCDPK1 kinase inhibitors, biochemical, TCAMS library (AID 1159585; cut-off not given, nearly all actives have IC50 up to about 0.98 µM;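 note: inhibitors leave more ATP so luminescence rises with inhibition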). Conditions: recombinant PfCDPK1, Kinase-Glo ATP depletion luminescence. (Kinase-Glo reads ATP consumption through a luciferase reaction.)
For assay [6], the target named is Plasmodium falciparum protein kinase 6 (PK6, PF3D7_1337100) (UniProt Q8IDW1). Put plainly: PfPK6 kinase inhibitors, biochemical, TCAMS library (AID 1159586). Conditions: recombinant PfPK6, Kinase-Glo ATP depletion luminescence.
Assay [7] has as its target Protein kinase 7 (PK7), Plasmodium falciparum 3D7 (PF3D7_0213400) (UniProt Q7YTF7). Put plainly: inhibition of Plasmodium PK7 catalytic activity – biochemical, TCAMS antimalarial set, Kinase-Glo luminescence (AID 1159587). Conditions: recombinant PfPK7, Kinase-Glo ATP depletion luminescence.
Assay [8] concerns the target Calcium-dependent protein kinase 4 (Plasmodium falciparum (isolate 3D7)) (UniProt Q8IBS5). The assay is described as follows: PfCDPK4 kinase inhibitors, biochemical, TCAMS library (AID 1159588; cut-off not given, nearly all actives have IC50 up to about 0.91 µM). Conditions: recombinant PfCDPK4, Kinase-Glo ATP depletion luminescence.

Plasmodium falciparum protein kinase 6 (PK6, PF3D7_1337100), sequence (Q8IDW1 1-305): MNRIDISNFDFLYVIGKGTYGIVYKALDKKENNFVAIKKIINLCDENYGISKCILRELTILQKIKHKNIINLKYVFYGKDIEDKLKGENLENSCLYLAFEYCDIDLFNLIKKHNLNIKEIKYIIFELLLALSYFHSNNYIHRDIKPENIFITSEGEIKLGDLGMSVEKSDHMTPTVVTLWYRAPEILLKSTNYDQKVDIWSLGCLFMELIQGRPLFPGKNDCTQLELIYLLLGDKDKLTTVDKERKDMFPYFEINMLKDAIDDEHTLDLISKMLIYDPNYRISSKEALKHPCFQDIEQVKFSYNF
L-lactate dehydrogenase (Plasmodium falciparum (isolate CDC / Honduras)), sequence (Q27743 whole entry, looked up): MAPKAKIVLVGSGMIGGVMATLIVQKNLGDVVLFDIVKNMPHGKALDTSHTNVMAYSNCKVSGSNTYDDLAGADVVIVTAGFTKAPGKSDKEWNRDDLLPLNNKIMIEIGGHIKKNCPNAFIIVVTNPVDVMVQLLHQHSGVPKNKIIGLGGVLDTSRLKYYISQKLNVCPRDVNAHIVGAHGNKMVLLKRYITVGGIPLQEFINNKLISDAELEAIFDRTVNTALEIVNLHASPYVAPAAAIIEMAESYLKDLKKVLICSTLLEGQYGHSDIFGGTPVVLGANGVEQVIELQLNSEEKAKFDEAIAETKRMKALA
Calcium-dependent protein kinase 1 (Plasmodium falciparum (isolate 3D7)), sequence (P62344 whole entry, looked up): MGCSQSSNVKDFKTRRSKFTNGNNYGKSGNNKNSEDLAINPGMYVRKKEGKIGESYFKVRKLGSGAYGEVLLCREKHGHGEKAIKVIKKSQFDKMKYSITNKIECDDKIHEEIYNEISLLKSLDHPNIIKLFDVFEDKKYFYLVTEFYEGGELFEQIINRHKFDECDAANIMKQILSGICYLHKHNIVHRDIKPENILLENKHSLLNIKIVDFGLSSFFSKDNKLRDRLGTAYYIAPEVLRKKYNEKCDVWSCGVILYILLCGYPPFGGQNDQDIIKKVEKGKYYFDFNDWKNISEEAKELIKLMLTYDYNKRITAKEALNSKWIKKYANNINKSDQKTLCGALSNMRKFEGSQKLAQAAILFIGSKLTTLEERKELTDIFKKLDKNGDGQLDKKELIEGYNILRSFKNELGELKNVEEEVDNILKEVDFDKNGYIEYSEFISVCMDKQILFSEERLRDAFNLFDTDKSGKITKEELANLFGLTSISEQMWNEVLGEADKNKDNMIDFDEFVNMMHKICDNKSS
Calcium-dependent protein kinase 4 (Plasmodium falciparum (isolate 3D7)), sequence (Q8IBS5 whole entry, looked up): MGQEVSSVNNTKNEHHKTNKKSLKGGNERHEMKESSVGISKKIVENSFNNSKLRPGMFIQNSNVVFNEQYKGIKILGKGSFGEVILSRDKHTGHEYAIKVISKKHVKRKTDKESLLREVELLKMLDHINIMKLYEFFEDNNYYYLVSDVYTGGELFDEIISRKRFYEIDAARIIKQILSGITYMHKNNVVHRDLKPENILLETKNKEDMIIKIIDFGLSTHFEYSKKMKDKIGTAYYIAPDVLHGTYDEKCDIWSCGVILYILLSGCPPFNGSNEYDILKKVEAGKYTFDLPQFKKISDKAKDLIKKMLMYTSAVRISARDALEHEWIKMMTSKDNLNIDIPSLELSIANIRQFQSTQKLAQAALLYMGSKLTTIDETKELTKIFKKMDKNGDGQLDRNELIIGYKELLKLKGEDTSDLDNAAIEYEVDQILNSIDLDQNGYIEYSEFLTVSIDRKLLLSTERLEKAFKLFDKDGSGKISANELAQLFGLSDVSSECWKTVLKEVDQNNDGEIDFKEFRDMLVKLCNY
Protein kinase 7 (PK7), Plasmodium falciparum 3D7 (PF3D7_0213400), sequence (Q7YTF7 1-343): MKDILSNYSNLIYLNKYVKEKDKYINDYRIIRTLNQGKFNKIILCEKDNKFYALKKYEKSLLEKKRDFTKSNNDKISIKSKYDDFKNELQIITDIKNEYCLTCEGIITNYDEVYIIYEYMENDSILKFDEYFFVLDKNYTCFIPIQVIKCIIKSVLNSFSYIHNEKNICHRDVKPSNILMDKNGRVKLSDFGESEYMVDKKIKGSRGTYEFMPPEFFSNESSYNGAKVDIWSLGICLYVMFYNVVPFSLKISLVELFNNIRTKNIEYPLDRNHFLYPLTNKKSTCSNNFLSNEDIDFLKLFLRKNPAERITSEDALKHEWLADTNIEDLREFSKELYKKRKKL

Consider `O=C(Nc1ccc(-c2cccc(-c3nc4ccc(C(F)(F)F)cc4[nH]3)c2)cc1)Nc1ccc(F)c(F)c1F`, for which the figures for the growth inhibition in assay [1] and in assay [4] were 85% (active) and 99% (active), respectively. The results for the inhibition in assay [2] and in assay [3] were 58% (active) and 1%, respectively. Further, the outcome in assay [5], in assay [6], in assay [7] and in assay [8] was inactive.
With `c1ccc(CNc2nc(NCCc3cnc[nH]3)nc(NCc3cccc4ccccc34)n2)cc1`, the growth inhibition was 1% in assay [1] and 91% (active) in assay [4]. Further, the inhibition is 9% in assay [2] and -4% in assay [3]. Besides, the outcome in assay [5], in assay [6], in assay [7] and in assay [8] was inactive.
Turning to `COc1cccc(-c2ccc(C(=O)NC3CCN(Cc4ccc(C(C)(C)C)cc4)CC3)s2)c1`, the results for the growth inhibition in assay [1] and in assay [4] were 23% and 85% (active), respectively. The inhibition was 43% in assay [2] and -2% in assay [3]. Further, the outcome in assay [5], in assay [6], in assay [7] and in assay [8] was inactive.
Consider `CCCCCOc1ccc(NC2=CC(=O)C(=O)c3ccccc32)cc1`, for which the figures for the growth inhibition in assay [1] and in assay [4] were 96% (active) and 99% (active), respectively. Also, the inhibition in assay [2] was 10%; in assay [3], -4%. The result in assay [5], in assay [6], in assay [7] and in assay [8] was inactive.
Regarding `NC(CC1CC(=O)N1CC(=O)O)C(=O)O` (stereo not given), the values for the growth inhibition in assay [1] and in assay [4] were -3% and 95% (active), respectively. Also, the values for the inhibition in assay [2] and in assay [3] were 56% (active) and -5%, respectively. In addition, the outcome in assay [5], in assay [6], in assay [7] and in assay [8] was inactive.
In the case of `COc1ccc(C2CC(=O)C3=C(C2)NC(C)=C(C(=O)OC2CCCC2)C3c2cccc(O)c2)cc1` (stereo not given), the growth inhibition was 83% (active) in assay [1] and 88% (active) in assay [4]. Besides, the inhibition in assay [2] is -6%; in assay [3] it was -2%. Moreover, the outcome in assay [5], in assay [6], in assay [7] and in assay [8] was inactive.
Turning to `O=C(NC1CCN(CCC[C@]2(c3ccc(Cl)c(Cl)c3)CCCN(C(=O)c3ccccc3)C2)CC1)c1ccc(Cl)cc1`, the growth inhibition in assay [1] was 4%; in assay [4], 95% (active). For the same compound, the inhibition in assay [2] is 56% (active); in assay [3] it was -1%. The result in assay [5], in assay [6], in assay [7] and in assay [8] was inactive.
Turning to `NC(=O)c1cccc(C(=O)Nc2cccc(-c3ccc(-c4nc5ccc(C(F)(F)F)cc5[nH]4)cc3)c2)c1`, the growth inhibition in assay [1] was 78% (active); in assay [4] it was 100% (active). For the same compound, the figures for the inhibition in assay [2] and in assay [3] were 83% (active) and -1%, respectively. Further, the outcome in assay [5], in assay [6], in assay [7] and in assay [8] was inactive.
With `Cc1cccc(CN2CCCN(Cc3ccc(C(=O)Nc4ccc(C(C)(C)C)cc4)cc3)CC2)c1`, the growth inhibition was 4% in assay [1] and 97% (active) in assay [4]. The inhibition in assay [2] was 57% (active); in assay [3], -7%. In addition, the outcome in assay [5], in assay [6], in assay [7] and in assay [8] was inactive.
Regarding `CN(C)c1cccc(-c2cnc3ccc(NCc4cccc(Cl)c4)nn23)c1`, the growth inhibition in assay [1] is 98% (active); in assay [4] it was 99% (active). In addition, the inhibition in assay [2] was 11%; in assay [3], -3%. Further, the result in assay [5], in assay [6], in assay [7] and in assay [8] was inactive.
Turning to `CC(C)CCCC(C)NC[C@@H](O)[C@H](Cc1ccccc1)NC(=O)c1cc(N2CCCC2=O)cc(N(c2ccccc2)S(C)(=O)=O)c1` (stereo not given in full), the growth inhibition is 97% (active) in assay [1] and 99% (active) in assay [4]. The figures for the inhibition in assay [2] and in assay [3] were 17% and -5%, respectively. Moreover, the result in assay [5], in assay [6], in assay [7] and in assay [8] was inactive.
With `COc1ccc2nccc([C@@H](O)CN3CCC(NCc4ccc5cccc(O)c5n4)CC3)c2n1`, the values for the growth inhibition in assay [1] and in assay [4] were 13% and 94% (active), respectively. The figures for the inhibition in assay [2] and in assay [3] were 8% and 2%, respectively. Further, the outcome in assay [5], in assay [6], in assay [7] and in assay [8] was inactive.
For `CC(C)(C(=O)Nc1ccc(N2CCC3(CCCN(CC4CC4)C3)CC2)c(Cl)c1)c1cccc(C(F)(F)F)c1`, the growth inhibition in assay [1] is 0%; in assay [4], 92% (active). For the same compound, the inhibition in assay [2] was 27%; in assay [3] it was 4%. Further, the outcome in assay [5], in assay [6], in assay [7] and in assay [8] was inactive.
For the compound `COc1ccc2nc(C)cc(Nc3ccc(Oc4ccc5ccccc5c4)c(Cl)c3)c2c1`, the growth inhibition is 99% (active) in assay [1] and 102% (active) in assay [4]. Besides, the inhibition is 40% in assay [2] and 3% in assay [3]. For the same compound, the result in assay [5], in assay [6], in assay [7] and in assay [8] was inactive.
As for `CC(=O)c1c(CC(=O)O)c2ccccc2n1O`, the growth inhibition in assay [1] was -1%; in assay [4] it was 98% (active). The inhibition in assay [2] was 16%; in assay [3], -3%. Besides, the outcome in assay [5], in assay [6], in assay [7] and in assay [8] was inactive.
Consider `COc1ccc(C(=O)N[C@@H](CC(C)C)C(=O)N[C@H](/C=N/NC(=O)c2ccccc2)CCc2ccccc2)cc1OCCN1CCOCC1`, for which the growth inhibition is 86% (active) in assay [1] and 96% (active) in assay [4]. Besides, the results for the inhibition in assay [2] and in assay [3] were 2% and 1%, respectively. The outcome in assay [5], in assay [6], in assay [7] and in assay [8] was inactive.
As to `CC1(C)N=C(N)N=C(N)N1OCCSc1ccc(Cl)c(Cl)c1`, the growth inhibition in assay [1] is 95% (active); in assay [4] it was 96% (active). The inhibition in assay [2] was 65% (active); in assay [3], -1%. Further, the outcome in assay [5], in assay [6], in assay [7] and in assay [8] was inactive.
For `CC(C)CNCc1ccc(-c2ccccc2CN(C(=O)NCCc2ccccc2)C2CCN(Cc3ccccc3)CC2)cc1`, the growth inhibition in assay [1] is 94% (active); in assay [4], 98% (active). For the same compound, the inhibition in assay [2] was 89% (active); in assay [3], 2%. For the same compound, the outcome in assay [5], in assay [6], in assay [7] and in assay [8] was inactive.
With `O=C(/C=C/c1ccc(Cl)c(Cl)c1)N1CCN(C(=O)Nc2ccc(F)c(Cl)c2)CC1`, the growth inhibition in assay [1] was 87% (active); in assay [4], 97% (active). Besides, the figures for the inhibition in assay [2] and in assay [3] were 19% and -6%, respectively. The result in assay [5], in assay [6], in assay [7] and in assay [8] was inactive.
As to `CSc1nccc(-c2ccc3ccnc(N)c3c2)n1`, the growth inhibition was 98% (active) in assay [1] and 101% (active) in assay [4]. The inhibition in assay [2] is 30%; in assay [3], 0%. The result in assay [5], in assay [6], in assay [7] and in assay [8] was inactive.
